Consider 21 compounds from PubChem BioAssay (NCATS).

Each structure is given as a SMILES string. Records with an inconclusive call do not appear. Activity calls are given as the source filed them. The call rests on the fitted dose curve; in most records, active means well fitted cell-killing curve with a large enough effect; inconclusive means small, poorly fitted or top-dose-only effect; inactive means flat fitted curve, though single readings scatter.

The experiment can be described thus: Cell Viability - SH-SY5Y (AID 544).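 Further: 0% = DMSO alone and -100% = 100 µM tamoxifen; nearly all actives have a fitted effect of over 55% in size.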 The following applies: SH-SY5Y neuroblastoma cell viability; at 92.2 µM (top of the series). An excerpt: NIH Chemical Genomics Center [NCGC]
NIH Molecular Libraries Screening Centers Network [MLSCN]
National Institutes of Environmental Health Sciences [NIEHS]
National Toxicology Program [NTP]
We have developed a 1536-well cell-based assay for quantitative high throughput screening (qHTS) against a number of cell lines to determine in vitro cytotoxicity of small molecules. This particular assay uses the SH-SY5Y cell line which is derived from human neuroblastoma.
NCGC Assay Protocol Summary:
The CellTiter-Glo luminescent cell viability assay (Promega) is a homogeneous method to measure the number of viable cells in culture. The end point readout of this assay is based on quantitation of intracellular ATP, an indicator of metabolic activity, using the luciferase reaction. Luciferase catalyzes the oxidation of beetle Luciferin to oxyluciferin and light in the presence of ATP. The luminescent signal is proportional to amount of ATP present.
Using the CellTiter-Glo luminescent cell viability assay, the amount of cellular ATP was measured in the SH-SY5Y cell line with complete culture medium following compound treatment for 40 hours. The assay was performed in opaque white Kalypsys 1536-well plates. In the screen, tamoxifen and doxorubicin were used as positive controls. Library compounds were measured for their ability to cause acute toxicity in the cell line, as reflected by a decrease in intracellular ATP levels, in a concentration-dependent manner. […] AC50 values were determined from concentration-response data modeled with the standard Hill equation.
qHTS protocol for CellTiter Glo SH-SY5Y cellular assay
[Step] [Parameter] [Value] [Description]
1. Reagent; 5 uL; 1500 SH-SY5Y cells/well
2. Time; 5 hr; 37 °C incubation
4. Controls; 23 nL; Tamoxifen 0.34 uM to 100 uM & Doxorubicin 0.02 nM to 100 uM
5. Time; 40 hr; 37 °C incubation
6. Reagent; 5 uL; CellTiter Glo reagent
7. Time; 20 min; Room Temperature
8. Detection; Luminescence; Viewlux plate reader
Keywords: cell viability, cytotoxicity, SH-SY5Y cell line, luminescence, NTPHTS, NTPHTS_NCGC, NIEHS, EPA, DSSTox, MLSMR, MLSCN, NIH Roadmap, qHTS, NCGC
As to `CC(=O)OCC(COC(C)=O)OC(C)=O`, the viability change, negative = cytotoxic was 13.4% (inactive).
Consider `Cc1cc(C)nc(NS(=O)(=O)c2ccc(N)cc2)n1`, for which the viability change, negative = cytotoxic was -0.461% (inactive).
The value for `Cc1cc(=O)[nH]c(=S)[nH]1` was -4.62% (inactive).
The value for `CCCCCC(N)=O` was -5.16% (inactive).
As to `CC(=O)NS(=O)(=O)c1ccc(N)cc1`, the viability change, negative = cytotoxic was -13.1% (inactive).
For the compound `CCCCCCCC(=O)OCC(COC(=O)CCCCCCC)OC(=O)CCCCCCC`, the viability change, negative = cytotoxic is -12.2% (inactive).
On to `Nc1ccc(S(=O)(=O)c2ccc(N)cc2)cc1`, for which the viability change, negative = cytotoxic was -10.9% (inactive).
For `CC(=O)Nc1ccccc1`, the viability change, negative = cytotoxic is -26.9% (inactive).
Take `Cc1c(N(C)C)c(=O)n(-c2ccccc2)n1C`: the viability change, negative = cytotoxic is -14.6% (inactive).
As for `CCCCOC(=O)c1ccc(N)cc1`, the figure is -11.2% (inactive); as for `O=C(O)CCCCC1CCSS1` (stereo unspecified), -17.1% (inactive).
As for `CC(=O)Nc1cccc(O)c1`, the figure is 15.1% (inactive); as for `COc1ccc(O)cc1`, 4.2% (inactive).
The value for `CC(=O)Nc1ccc(C(=O)O)cc1` was -7.67% (inactive); that for `O=C(c1ccccc1)C(O)c1ccccc1` (stereo unspecified) was -3.66% (inactive); that for `O=C1C(c2[nH]c3ccccc3c2O)=Nc2ccccc21` was -102% (active).
Regarding `CCN(CC)C(=O)c1cccc(C)c1`, the viability change, negative = cytotoxic was -22.4% (inactive).
Turning to `FC(F)(F)C(Cl)Br` (stereo unspecified), the viability change, negative = cytotoxic is -0.71% (inactive).
As for `CCCC(O)C(CC)CO` (stereo unspecified), the viability change, negative = cytotoxic was -7.87% (inactive).
As for `C=CCNC(N)=S`, the viability change, negative = cytotoxic is -6.07% (inactive).
As for `CC1CC(OC(=O)c2ccccc2O)CC(C)(C)C1` (stereo unspecified), the figure is -0.877% (inactive).
